# Source: article PMC7862700, “An all-to-all approach to the identification of sequence-specific readers for epigenetic DNA modifications on cytosine”
# Tests used:
# Assay in all cases: DAPPL (digital affinity profiling via proximity ligation, sequencing); 10 mM Tris-HCl pH 7.5, 50 mM NaCl, 1 mM DTT, 4% glycerol, room temperature, 30 min; GST-TFs on glutathione beads, 16-mer random dsDNA library, 0.1% formaldehyde crosslink after washing; high values mean tight binding
# FEV = biological target: T1, FEV (Homo sapiens, UniProt Q99581 1-238); settings: protein: recombinant; tags: N-terminal GST; dsDNA, one strand shown
# T1 sequence: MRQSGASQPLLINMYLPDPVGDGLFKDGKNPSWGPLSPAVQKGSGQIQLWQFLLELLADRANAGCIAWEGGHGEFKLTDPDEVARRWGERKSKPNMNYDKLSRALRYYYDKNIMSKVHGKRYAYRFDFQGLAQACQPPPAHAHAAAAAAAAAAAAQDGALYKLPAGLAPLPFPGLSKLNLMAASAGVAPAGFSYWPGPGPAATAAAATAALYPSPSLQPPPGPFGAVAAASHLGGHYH
# Procedure, shortened: (§1)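 The binding signal reported is, for every hexamer, its read frequency for a factor over its read frequency for the tag-only sample. Reads came from pools of yeast-expressed, GST-fused human transcription factors on glutathione beads, barcoded with DNA and mixed with that sample, which were incubated with 200 nmole of a random double-stranded 16-mer DNA library in Tris/NaCl/DTT/glycerol buffer at room temperature for 30 min. After washing, the pools were crosslinked with 0.1% formaldehyde, proximity-ligated with BsaI/T4 ligase for 1 h at 37 °C, PCR-amplified and sequenced on an Illumina NextSeq500.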
# ETV5 = ETV5 (Homo sapiens, UniProt P41161 1-510); settings: protein: recombinant; tags: N-terminal GST; dsDNA, one strand shown
# Procedure, shortened: as §1
# HSF1 = HSF1 (Homo sapiens, UniProt Q00613 1-529); settings: protein: recombinant; tags: N-terminal GST; chain copies: 3; dsDNA, one strand shown
# Procedure, shortened: as §1
# SPIC = biological target: T2, SPIC (Homo sapiens, UniProt Q8N5J4 1-248); settings: protein: recombinant; tags: N-terminal GST; dsDNA, one strand shown
# T2 sequence: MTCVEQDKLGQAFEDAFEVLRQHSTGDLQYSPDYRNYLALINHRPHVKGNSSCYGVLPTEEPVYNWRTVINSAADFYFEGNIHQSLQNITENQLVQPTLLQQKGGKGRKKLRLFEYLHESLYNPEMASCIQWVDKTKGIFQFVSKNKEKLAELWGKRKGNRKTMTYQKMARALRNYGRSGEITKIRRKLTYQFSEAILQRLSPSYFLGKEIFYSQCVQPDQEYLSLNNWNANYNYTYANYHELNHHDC
# Procedure, shortened: as §1
# ELF4 = ELF4 (Homo sapiens, UniProt Q99607 1-663); settings: protein: recombinant; tags: N-terminal GST; dsDNA, one strand shown
# Procedure, shortened: as §1
# ELK4 = biological target: T3, ELK4 (Homo sapiens, UniProt P28324-2 1-405); settings: protein: recombinant; tags: N-terminal GST; dsDNA, one strand shown
# T3 sequence: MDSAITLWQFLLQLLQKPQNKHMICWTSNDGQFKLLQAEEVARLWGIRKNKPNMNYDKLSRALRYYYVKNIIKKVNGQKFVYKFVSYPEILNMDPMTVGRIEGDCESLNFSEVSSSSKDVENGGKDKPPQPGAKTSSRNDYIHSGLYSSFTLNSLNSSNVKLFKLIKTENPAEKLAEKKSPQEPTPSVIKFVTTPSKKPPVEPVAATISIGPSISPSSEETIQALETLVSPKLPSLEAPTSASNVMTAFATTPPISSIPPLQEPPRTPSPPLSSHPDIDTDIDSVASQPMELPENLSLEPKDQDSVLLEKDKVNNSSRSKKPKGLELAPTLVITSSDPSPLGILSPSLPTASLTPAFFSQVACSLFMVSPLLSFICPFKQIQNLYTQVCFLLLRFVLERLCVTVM
# Procedure, shortened: as §1
# ETV2 = biological target: T4, ETV2 (Homo sapiens, UniProt O00321 1-342); settings: protein: recombinant; tags: N-terminal GST; dsDNA, one strand shown
# T4 sequence: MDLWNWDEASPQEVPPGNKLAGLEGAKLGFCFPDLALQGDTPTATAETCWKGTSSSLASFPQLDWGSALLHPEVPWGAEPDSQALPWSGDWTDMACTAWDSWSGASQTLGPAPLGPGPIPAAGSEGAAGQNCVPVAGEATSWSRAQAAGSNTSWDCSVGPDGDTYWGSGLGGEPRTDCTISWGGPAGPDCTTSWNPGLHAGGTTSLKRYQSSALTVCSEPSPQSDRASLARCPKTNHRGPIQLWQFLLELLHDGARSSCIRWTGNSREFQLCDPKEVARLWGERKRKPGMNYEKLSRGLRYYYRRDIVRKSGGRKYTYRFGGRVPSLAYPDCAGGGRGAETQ
# Procedure, shortened: as §1
# ELF3 = biological target: T5, ELF3 (Homo sapiens, UniProt P78545 1-371); settings: protein: recombinant; tags: N-terminal GST; dsDNA, one strand shown
# T5 sequence: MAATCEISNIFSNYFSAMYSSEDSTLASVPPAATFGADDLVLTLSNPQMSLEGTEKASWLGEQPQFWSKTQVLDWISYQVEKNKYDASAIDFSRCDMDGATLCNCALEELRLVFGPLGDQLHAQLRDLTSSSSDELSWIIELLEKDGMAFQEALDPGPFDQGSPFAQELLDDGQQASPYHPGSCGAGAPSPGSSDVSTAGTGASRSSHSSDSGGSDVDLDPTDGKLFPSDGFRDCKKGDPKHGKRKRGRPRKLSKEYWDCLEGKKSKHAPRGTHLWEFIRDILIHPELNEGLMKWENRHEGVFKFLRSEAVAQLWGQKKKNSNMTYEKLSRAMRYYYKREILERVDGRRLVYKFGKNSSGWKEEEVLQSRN
# Procedure, shortened: as §1
# CRX = CRX (Homo sapiens, UniProt O43186 1-299); settings: protein: recombinant; tags: N-terminal GST; dsDNA, one strand shown
# Procedure, shortened: as §1
# ETV1 = ETV1 (Homo sapiens, UniProt P50549 1-477); settings: protein: recombinant; tags: N-terminal GST; dsDNA, one strand shown
# Procedure, shortened: as §1
# ERF = biological target: T6, ERF (Homo sapiens, UniProt P50548 1-548); settings: protein: recombinant; tags: N-terminal GST; dsDNA, one strand shown
# T6 sequence: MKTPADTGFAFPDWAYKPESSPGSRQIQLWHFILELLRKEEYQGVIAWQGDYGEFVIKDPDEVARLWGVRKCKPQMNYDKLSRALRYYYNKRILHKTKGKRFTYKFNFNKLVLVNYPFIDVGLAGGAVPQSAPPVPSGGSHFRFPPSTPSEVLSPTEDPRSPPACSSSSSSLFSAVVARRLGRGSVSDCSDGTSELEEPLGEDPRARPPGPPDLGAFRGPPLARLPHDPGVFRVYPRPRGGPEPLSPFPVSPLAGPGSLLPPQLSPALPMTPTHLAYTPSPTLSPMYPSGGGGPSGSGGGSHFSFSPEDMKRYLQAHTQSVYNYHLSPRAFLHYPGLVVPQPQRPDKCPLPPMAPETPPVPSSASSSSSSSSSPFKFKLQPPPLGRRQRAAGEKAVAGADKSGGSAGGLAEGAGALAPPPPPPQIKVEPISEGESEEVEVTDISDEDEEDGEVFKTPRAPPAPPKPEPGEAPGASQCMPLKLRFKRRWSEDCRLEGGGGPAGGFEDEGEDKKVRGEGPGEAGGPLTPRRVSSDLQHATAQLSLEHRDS
# Procedure, shortened: as §1
# ETV3L = biological target: T7, ETV3L (Homo sapiens, UniProt Q6ZN32 1-361); settings: protein: recombinant; tags: N-terminal GST; dsDNA, one strand shown
# T7 sequence: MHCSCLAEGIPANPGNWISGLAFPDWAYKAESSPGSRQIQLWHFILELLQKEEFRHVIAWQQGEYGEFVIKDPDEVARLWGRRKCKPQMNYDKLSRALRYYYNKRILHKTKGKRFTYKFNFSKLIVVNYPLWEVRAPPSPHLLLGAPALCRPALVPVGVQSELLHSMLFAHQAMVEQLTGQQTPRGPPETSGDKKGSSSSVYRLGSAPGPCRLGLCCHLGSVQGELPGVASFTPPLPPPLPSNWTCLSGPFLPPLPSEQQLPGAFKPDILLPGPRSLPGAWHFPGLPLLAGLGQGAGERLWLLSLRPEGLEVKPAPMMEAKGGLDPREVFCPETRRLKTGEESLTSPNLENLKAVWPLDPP
# Procedure, shortened: as §1
# ETS2 = biological target: T8, ETS2 (Homo sapiens, UniProt P15036 1-469); settings: protein: recombinant; tags: N-terminal GST; dsDNA, one strand shown
# T8 sequence: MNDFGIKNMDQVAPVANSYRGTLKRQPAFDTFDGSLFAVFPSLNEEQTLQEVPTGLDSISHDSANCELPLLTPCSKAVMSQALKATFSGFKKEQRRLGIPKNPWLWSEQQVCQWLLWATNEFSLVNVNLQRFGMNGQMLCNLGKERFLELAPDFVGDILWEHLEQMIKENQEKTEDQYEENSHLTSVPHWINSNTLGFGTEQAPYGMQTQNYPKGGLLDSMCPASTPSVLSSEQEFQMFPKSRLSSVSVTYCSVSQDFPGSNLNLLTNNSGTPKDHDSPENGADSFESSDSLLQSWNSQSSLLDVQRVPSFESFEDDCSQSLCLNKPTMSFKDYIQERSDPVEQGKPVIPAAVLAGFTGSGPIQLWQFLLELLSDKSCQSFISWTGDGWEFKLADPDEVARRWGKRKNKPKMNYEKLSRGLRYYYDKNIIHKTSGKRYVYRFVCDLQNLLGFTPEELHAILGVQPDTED
# Procedure, shortened: as §1
# SPDEF = biological target: T9, SPDEF (Homo sapiens, UniProt O95238 1-335); settings: protein: recombinant; tags: N-terminal GST; dsDNA, one strand shown
# T9 sequence: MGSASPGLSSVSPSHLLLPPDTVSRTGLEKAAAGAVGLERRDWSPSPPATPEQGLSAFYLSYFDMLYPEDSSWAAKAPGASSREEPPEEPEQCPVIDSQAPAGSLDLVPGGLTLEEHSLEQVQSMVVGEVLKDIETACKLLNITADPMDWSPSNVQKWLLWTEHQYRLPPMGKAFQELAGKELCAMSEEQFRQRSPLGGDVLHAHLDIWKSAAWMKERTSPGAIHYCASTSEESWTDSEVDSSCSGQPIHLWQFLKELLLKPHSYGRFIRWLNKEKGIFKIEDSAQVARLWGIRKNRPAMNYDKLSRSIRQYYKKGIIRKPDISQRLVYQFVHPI
# Procedure, shortened: as §1
# ETV7 = biological target: T10, ETV7 (Homo sapiens, UniProt Q9Y603 1-341); settings: protein: recombinant; tags: N-terminal GST; dsDNA, one strand shown
# T10 sequence: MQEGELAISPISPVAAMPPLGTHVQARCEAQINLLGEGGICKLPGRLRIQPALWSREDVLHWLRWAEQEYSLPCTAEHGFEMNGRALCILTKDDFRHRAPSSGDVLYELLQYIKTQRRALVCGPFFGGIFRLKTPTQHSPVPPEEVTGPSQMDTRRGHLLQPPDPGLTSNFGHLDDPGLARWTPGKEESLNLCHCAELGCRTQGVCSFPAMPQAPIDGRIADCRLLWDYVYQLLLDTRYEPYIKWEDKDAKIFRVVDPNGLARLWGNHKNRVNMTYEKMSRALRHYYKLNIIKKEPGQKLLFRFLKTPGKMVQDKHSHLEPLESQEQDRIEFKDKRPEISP
# Procedure, shortened: as §1
# ELF5 = biological target: T11, ELF5 (Homo sapiens, UniProt Q9UKW6-2 1-255); settings: protein: recombinant; tags: N-terminal GST; dsDNA, one strand shown
# T11 sequence: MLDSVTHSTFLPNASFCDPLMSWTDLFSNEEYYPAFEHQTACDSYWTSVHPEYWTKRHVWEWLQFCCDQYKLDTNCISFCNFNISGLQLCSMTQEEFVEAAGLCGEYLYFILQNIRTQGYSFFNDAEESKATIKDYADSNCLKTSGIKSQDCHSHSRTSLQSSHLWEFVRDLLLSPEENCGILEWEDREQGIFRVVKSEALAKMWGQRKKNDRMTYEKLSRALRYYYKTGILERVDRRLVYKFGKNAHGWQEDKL
# Procedure, shortened: as §1
# ETV3 = biological target: T12, ETV3 (Homo sapiens, UniProt P41162-2 1-143); settings: protein: recombinant; tags: N-terminal GST; dsDNA, one strand shown
# T12 sequence: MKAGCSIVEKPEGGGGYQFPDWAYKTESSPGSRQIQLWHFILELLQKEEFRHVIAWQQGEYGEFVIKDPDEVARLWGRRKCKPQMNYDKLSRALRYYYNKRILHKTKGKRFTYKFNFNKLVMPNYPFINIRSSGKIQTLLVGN
# Procedure, shortened: as §1
# ETV6 = ETV6 (Homo sapiens, UniProt P41212 1-452); settings: protein: recombinant; tags: N-terminal GST; dsDNA, one strand shown
# Procedure, shortened: as §1
# Sequence of ETV5 (P41161 whole entry): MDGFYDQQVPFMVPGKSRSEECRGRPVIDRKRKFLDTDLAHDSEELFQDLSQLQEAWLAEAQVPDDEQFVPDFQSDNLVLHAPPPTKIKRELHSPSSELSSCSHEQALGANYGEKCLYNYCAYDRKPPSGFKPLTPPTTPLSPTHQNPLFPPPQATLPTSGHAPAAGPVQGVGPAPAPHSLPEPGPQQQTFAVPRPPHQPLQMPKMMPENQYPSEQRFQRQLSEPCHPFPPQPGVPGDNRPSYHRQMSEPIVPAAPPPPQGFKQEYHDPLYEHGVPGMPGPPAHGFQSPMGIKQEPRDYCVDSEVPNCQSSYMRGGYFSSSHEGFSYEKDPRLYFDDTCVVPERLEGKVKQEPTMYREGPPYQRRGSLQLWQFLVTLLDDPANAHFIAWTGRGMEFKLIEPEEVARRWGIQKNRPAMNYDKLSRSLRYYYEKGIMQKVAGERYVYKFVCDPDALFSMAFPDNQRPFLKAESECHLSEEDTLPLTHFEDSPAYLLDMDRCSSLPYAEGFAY
# Sequence of HSF1 (Q00613 whole entry): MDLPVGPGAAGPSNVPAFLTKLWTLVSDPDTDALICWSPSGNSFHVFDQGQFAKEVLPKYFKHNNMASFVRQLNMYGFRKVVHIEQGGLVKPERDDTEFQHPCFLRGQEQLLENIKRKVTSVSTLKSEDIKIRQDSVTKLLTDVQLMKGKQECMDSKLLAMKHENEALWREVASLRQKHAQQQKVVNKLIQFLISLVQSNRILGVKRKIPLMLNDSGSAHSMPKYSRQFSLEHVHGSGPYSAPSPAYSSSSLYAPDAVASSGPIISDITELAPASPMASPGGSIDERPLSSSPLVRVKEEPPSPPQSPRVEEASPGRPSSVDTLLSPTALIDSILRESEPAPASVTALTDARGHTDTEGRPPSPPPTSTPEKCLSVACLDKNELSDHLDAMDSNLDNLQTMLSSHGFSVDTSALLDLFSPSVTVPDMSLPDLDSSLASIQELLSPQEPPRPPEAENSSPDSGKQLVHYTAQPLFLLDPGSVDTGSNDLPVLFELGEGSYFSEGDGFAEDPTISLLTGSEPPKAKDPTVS
# Sequence of ETV6 (P41212 whole entry): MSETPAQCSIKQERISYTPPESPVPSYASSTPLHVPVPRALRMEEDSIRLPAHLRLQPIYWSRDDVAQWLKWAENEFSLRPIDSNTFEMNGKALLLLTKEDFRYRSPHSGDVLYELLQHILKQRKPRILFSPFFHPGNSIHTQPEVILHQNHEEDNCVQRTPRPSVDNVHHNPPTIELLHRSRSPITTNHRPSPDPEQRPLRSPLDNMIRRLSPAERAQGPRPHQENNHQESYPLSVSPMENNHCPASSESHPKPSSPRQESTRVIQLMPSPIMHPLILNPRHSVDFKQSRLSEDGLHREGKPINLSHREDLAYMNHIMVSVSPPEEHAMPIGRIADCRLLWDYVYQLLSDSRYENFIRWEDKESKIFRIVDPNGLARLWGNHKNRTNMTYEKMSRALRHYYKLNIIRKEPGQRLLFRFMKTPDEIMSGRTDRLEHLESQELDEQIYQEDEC
# Sequence of ETV1 (P50549 whole entry): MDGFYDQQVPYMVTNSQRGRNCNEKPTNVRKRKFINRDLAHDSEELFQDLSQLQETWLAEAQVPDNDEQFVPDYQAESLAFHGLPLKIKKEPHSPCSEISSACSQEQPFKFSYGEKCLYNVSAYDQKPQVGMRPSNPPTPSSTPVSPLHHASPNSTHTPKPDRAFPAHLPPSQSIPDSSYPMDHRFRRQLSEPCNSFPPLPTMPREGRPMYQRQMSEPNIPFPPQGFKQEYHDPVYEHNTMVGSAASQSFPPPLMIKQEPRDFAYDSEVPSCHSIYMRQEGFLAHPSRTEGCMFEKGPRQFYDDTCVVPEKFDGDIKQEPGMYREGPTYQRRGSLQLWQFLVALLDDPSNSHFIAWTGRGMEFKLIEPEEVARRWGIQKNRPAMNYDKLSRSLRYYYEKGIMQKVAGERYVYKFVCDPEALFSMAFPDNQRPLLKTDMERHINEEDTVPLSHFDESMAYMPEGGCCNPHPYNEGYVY
# Sequence of ELF4 (Q99607 whole entry): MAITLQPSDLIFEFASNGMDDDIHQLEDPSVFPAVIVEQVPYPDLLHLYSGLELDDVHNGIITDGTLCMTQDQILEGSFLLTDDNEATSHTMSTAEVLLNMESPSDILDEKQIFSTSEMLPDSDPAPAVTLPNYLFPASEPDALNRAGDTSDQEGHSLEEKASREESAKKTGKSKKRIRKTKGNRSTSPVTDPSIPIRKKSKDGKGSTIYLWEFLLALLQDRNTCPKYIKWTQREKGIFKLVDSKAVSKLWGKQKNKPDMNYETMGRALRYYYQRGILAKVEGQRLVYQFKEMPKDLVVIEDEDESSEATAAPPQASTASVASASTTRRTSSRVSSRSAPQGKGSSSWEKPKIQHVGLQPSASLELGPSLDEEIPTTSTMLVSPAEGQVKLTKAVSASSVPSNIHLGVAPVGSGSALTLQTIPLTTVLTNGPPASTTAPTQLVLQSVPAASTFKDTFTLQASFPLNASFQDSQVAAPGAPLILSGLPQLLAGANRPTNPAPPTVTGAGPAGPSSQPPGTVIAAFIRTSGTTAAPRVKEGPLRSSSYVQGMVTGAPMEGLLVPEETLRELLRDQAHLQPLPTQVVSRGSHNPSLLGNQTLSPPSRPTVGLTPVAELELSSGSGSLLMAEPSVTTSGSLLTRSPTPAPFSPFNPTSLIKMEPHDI
# Sequence of CRX (O43186 whole entry): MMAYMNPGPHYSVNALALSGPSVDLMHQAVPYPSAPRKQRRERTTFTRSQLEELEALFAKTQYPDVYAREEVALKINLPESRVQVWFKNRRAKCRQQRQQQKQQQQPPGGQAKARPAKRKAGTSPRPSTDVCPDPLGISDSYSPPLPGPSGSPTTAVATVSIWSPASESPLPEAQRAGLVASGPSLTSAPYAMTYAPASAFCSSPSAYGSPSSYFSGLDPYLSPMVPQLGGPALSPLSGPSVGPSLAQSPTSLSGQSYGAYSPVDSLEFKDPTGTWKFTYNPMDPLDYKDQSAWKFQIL
sequence,measurement,setting,value
CTCATT,binding signal,FEV,"1.44 fold enrichment (6-mer frequency, TF over GST control)"
same,binding signal,ETV5,"1.41 fold enrichment (6-mer frequency, TF over GST control)"
same,binding signal,HSF1,"1.36 fold enrichment (6-mer frequency, TF over GST control)"
same,binding signal,SPIC,"1.29 fold enrichment (6-mer frequency, TF over GST control)"
same,binding signal,ELF4,"1.52 fold enrichment (6-mer frequency, TF over GST control)"
same,binding signal,ELK4,"1.63 fold enrichment (6-mer frequency, TF over GST control)"
same,binding signal,ETV2,"1.49 fold enrichment (6-mer frequency, TF over GST control)"
same,binding signal,ELF3,"1.35 fold enrichment (6-mer frequency, TF over GST control)"
same,binding signal,CRX,"1.45 fold enrichment (6-mer frequency, TF over GST control)"
same,binding signal,ETV1,"1.52 fold enrichment (6-mer frequency, TF over GST control)"
same,binding signal,ERF,"1.35 fold enrichment (6-mer frequency, TF over GST control)"
same,binding signal,ETV3L,"1.47 fold enrichment (6-mer frequency, TF over GST control)"
same,binding signal,ETS2,"1.49 fold enrichment (6-mer frequency, TF over GST control)"
same,binding signal,SPDEF,"1.33 fold enrichment (6-mer frequency, TF over GST control)"
same,binding signal,ETV7,"1.29 fold enrichment (6-mer frequency, TF over GST control)"
same,binding signal,ELF5,"1.5 fold enrichment (6-mer frequency, TF over GST control)"
same,binding signal,ETV3,"1.39 fold enrichment (6-mer frequency, TF over GST control)"
same,binding signal,ETV6,"1.45 fold enrichment (6-mer frequency, TF over GST control)"
